Keap1-Nrf2 PPI: Keap1-Nrf2 (human) interaction inhibition; Q14145; 340,000 compounds, 0.15% hits; Keap1 Kelch-Nrf2 peptide fluorescence polarization, 1536-well; inhibition, % at 9.4 µM; in the data active means inhibition above about 12%; inconclusive means no clear call, values can overlap the other calls; inactive means below about 7.3%;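 further: human Keap1 Kelch domain with fluorescein labeled Nrf2 9mer peptide probe; 0% = neutral control wells and 100% = peptide positive control; higher means more block of Keap1 binding to Nrf2 peptide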
RTF Ca sens inh: cardiac RTF calcium desensitization; AID 493244; 340,000 compounds, 0.12% hits; IANBD-labeled cardiac RTF, Ca2+ fluorescence; P19429+P45379; inhibition, % at 7.15 µM;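 active means inhibition above the mean inhibition of all tested compounds plus 3 SD, cut at about 17% in these data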;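 further: assay run at fixed EC70 calcium of 1.6 mM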
C-LANA FP: KSHV C-LANA DNA binding inhibition; MBP-C-LANA/FAM-LBS DNA binding, fluorescence polarization; inhibition, % at 9 µM; 340,000 compounds, 0.078% hits; AID 504423;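 active means highest replicate inhibition at or above 60% at 9 µM, even if other replicates fall short; inactive means all replicates below 60% inhibition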;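 further: 0% = neutral control wells and 100% = 4 µM acridine orange control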
eLon inh: E. coli protease La inhibition | 360,000 compounds, 0.42% hits | inhibition, % at 7.94 µM | AID 602123 | purified E. coli Lon protease, fluorescence polarization; in the data active means inhibition above about 13%, passing the limit was not always enough;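 further: 0% = enzyme with probe and DMSO and 100% = no enzyme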
Target sequence (P0A9M0 whole entry, looked up): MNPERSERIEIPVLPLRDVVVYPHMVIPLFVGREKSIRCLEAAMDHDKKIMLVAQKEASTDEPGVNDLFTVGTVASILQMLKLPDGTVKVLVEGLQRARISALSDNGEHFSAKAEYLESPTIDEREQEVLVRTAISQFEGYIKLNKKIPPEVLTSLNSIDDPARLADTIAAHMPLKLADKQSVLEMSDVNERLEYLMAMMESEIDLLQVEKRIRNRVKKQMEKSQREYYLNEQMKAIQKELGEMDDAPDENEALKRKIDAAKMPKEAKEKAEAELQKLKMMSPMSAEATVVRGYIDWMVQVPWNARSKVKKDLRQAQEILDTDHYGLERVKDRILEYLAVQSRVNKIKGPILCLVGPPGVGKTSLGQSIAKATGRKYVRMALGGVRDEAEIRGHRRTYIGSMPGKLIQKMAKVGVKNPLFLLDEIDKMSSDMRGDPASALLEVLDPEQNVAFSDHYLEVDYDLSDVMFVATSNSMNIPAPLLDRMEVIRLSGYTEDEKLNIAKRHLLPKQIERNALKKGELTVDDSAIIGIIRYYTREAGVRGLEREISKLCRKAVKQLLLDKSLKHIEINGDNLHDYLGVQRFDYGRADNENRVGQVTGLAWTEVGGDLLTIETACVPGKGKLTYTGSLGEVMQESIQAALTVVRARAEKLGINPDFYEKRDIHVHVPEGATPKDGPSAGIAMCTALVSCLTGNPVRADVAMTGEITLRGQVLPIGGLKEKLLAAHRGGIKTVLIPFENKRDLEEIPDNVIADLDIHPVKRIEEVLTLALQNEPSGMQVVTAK
LANA-H2A inh: blocks KSHV LANA binding to histone H2A/H2B; Q9QR71; cell-free LANA-H2A/H2B peptide, fluorescence polarization; inhibition, % (test concentration not listed); 320,000 compounds, 0.6% hits; AID 2629; in the data active means inhibition mostly above about 10%, no sharp cut-off; inactive means mostly below about 6.7%
cardiac RTF act: increases calcium sensitivity of human cardiac regulated thin filaments | IANBD-labeled TnC RTF fluorescence at EC20 calcium; 0% EC20 calcium, 100% full calcium | activation, % at 7.2 µM | 340,000 compounds, 0.24% hits | AID 493008;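 active means activation above the mean over all tested compounds plus 3 SD, cut at about 30% in these data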;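 further: rise in fluorescence read as greater calcium sensitivity of cardiac thin filaments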
Keap1 Kelch bind: Keap1 (human) Kelch domain binding; shares compounds with Keap1-Nrf2 PPI; Keap1 Kelch thermal shift, delta Tm; hits give high values; max delta Tm, degrees C; 400 compounds, 8% hits; AID 651823; in the data active means max delta Tm above about 0.48 degrees C
eLon confirm: confirmation of E. coli Lon protease inhibitors | inhibition, % at 7.94 µM | 1,400 compounds, 31% hits | shares compounds with eLon inh | purified E. coli Lon, fluorescence polarization; in the data active means inhibition above about 16%;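 further: 0% = enzyme with probe and DMSO and 100% = no enzyme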
Numbers without * were called inactive; u = inconclusive; x = not tested or not shown; + = active, no number. An excerpt weighted towards active compounds, which were near 1.3% of everything screened.

SMILES	Keap1-Nrf2 PPI	RTF Ca sens inh	C-LANA FP	eLon inh	LANA-H2A inh	cardiac RTF act	eLon confirm	others
NNC(=O)c1ccc(COc2cccc3cccnc23)cc1	-5	-15	1	13	1	1	x
Nc1ccc(C(=O)N/N=C/c2cn(Cc3ccc(F)cc3)c3ccccc23)cc1	4	2	0	2	0	-6	x
Cc1ccc(S(=O)(=O)NC2CC2)cc1	-1	-1	0	-1	-3	11	x
O=C(C/C=N\OCc1ccc([N+](=O)[O-])cc1)Nc1ccc(Br)cc1	-3	-3	0	17*	-3	-3	-2
CCOc1ccc(N(CC(=O)N2CCCCCC2)S(=O)(=O)c2ccc(C)cc2)cc1	-1	2	0	1	-7	-7	x
COC(=O)[C@]1(Cc2ccccc2)N[C@H](CN(C)C(=O)COc2ccccc2)[C@@H]2C(=O)N(Cc3ccccc3)C(=O)[C@@H]21	-1	-6	0	1	x	-2	x
O=C(C1CCCN(Cc2ccc([N+](=O)[O-])cc2)C1)N1CCCCC1 (stereo unspecified)	-7	-3	0	4	-1	-2	x
Cc1ccc(S(=O)(=O)CNC(=S)c2ccc3ccccc3c2)cc1	0	-4	0	20*	3	-1	12
CC1(c2nnc(-c3ccccc3)o2)CC(c2ccc([N+](=O)[O-])cc2)=NO1 (stereo unspecified)	-1	-8	2	-6	-3	2	x
NC(=O)c1ccc2c(=O)c(O)c(-c3cc(Cl)c(N)c(Cl)c3)[nH]c2c1	-1	-6	14	52*	0	2	19*
C=CCn1c(=O)[nH]c2nc3cc(N=CN(C)C)c(C)cc3nc2c1=O	-1	-141	23	158*	11	131*	+
COCCn1nnnc1C(C(C)C)N1CCN(C(=O)c2ccco2)CC1 (stereo unspecified)	0	-4	2	-7	0	1	x
CC1CN(Cc2csc(-c3ccc(Cl)cc3)n2)CC(C)O1 (stereo unspecified)	-8	-1	0	15*	-2	5	-7
C=CCn1cccc(C(=O)Nc2ccc(OC)c(OC)c2)c1=O	3	x	0	-5	3	x	x
Cc1cccc(N(CC(=O)NCC2CCCO2)C(=O)CCC(=O)Nc2nccs2)c1 (stereo unspecified)	-2	-5	-1	-3	3	0	x
CCOc1ccc(/C(O)=C2/C(=O)C(=O)N(c3ccccn3)C2c2ccc(C)cc2)c(C)c1 (stereo unspecified)	1	0	3	26*	-5	-5	-5
CCCC(=O)Nc1ccc(NC(=O)c2ccccc2OC)cn1	-3	-9	0	-2	-1	6	x
C=CCNC(=O)/C(C#N)=C/c1ccccc1[N+](=O)[O-]	-6	-16	-1	23*	7	5	19*
CC(OC(=O)c1ccc(CN2CCCC2=O)cc1)C(=O)Nc1ccc(Cl)cc1 (stereo unspecified)	-2	-2	0	24*	3	-2	60*
CNC(=O)c1cc(NC(=O)CCn2nc(-c3ccccc3)c3ccccc3c2=O)ccc1OC	-5	-8	0	-5	6	7	x
Cn1ccsc1=NC(=O)c1ccccc1OC(F)F	-1	-13	-2	-1	-3	5	x
CSc1nsc(SCC(=O)Nc2ccc(C(C)=O)cc2)n1	-5	-7	0	-8	-2	3	x
N#Cc1cnc(SCC(=O)N2CCCC2)nc1N	-4	2	-1	14*	-2	-5	-11
CCOCCCNCC(=O)NCC1CCCCC1	0	-10	-2	4	1	4	x
COc1ccc(/C=C/C(=O)NC(=S)Nc2ccc(S(=O)(=O)N=C(N)N)cc2)cc1OC	-5	-4	0	-5	-1	3	x
SMILES	Keap1-Nrf2 PPI	RTF Ca sens inh	C-LANA FP	eLon inh	LANA-H2A inh	cardiac RTF act	eLon confirm	others
Cc1occc1C(=O)NC(C)C1CCCO1 (stereo unspecified)	2	-11	0	15*	-2	-4	-3
CC1(c2ccccc2Br)NC(=O)N(CC(=O)N2CCc3ccccc3C2)C1=O (stereo unspecified)	-4	-6	0	2	-2	7	x
COc1ccc(CNC(=O)C(C#N)c2nc3ccccc3nc2N2CCN(C)CC2)cc1 (stereo unspecified)	-2	-8	0	1	-2	1	x
CCc1noc(C)c1C(=O)Nc1cc(Cl)ccc1N1CCCC1	-4	2	1	-5	-1	-8	x
OC(CN1CCCCC1)c1ccc(Br)cc1 (stereo unspecified)	-5	-5	-1	10	x	-6	x
Fc1ccc(C2=CC(c3ccco3)n3ncnc3N2)cc1 (stereo unspecified)	19*	-83	33	79*	4	70*	-3	Keap1 Kelch bind=-0.03
O=C(N=Nc1c(O)[nH]c2ccc(Br)cc12)c1ccccc1-n1cccc1	-5	-4	1	24*	-5	-9	4
O=c1[nH]c(-[n+]2ccc3ccccc3c2)c(/C=N/N=C(\[O-])c2ccccc2)s1	-3	-2	0	43*	0	3	-2
CCCn1c(=S)[nH]c2cc(C(=O)N3CCN(C)CC3)ccc2c1=O	x	x	x	14*	x	x	2
C/C(=N\NC(=S)NCCc1ccccc1)c1cccs1	-3	-13	13	101*	2	7	57*
Cc1ccsc1C(=O)N1CCN(c2ncc(C(F)(F)F)cc2Cl)CC1	1	0	-1	23*	0	2	-6
COc1ncnc2c1NC1=C(S2)C(=NCCC(=O)O)CC(C)(C)C1	-1	-29	23	65*	5	28	154*
COc1ccc(CNC(=O)c2coc(=O)c3ccccc23)cc1	-2	15	1	-9	0	-6	x
CCn1nnc(C(=O)O)c1C(=O)O	-2	-19	-1	16*	-2	-1	-8
Cn1nc(-c2ccccc2)c(N2CCCCC2)cc1=O	x	4	x	-11	-1	6	x
CC(=O)Nc1ccc2nc3c(=O)n(C)c(=O)n(C)c3nc2c1	5	-29	15	68*	1	19	64*
Cc1ccccc1OCCNc1cc(N2CCCCC2)ccc1[N+](=O)[O-]	-3	-3	1	15*	4	6	8
Cc1ccc(-n2c(C)cc(C(=O)CN3CCOCC3)c2C)cc1	-2	10	2	19*	-3	4	2
